Several values for one entry are separate records, joined by “and”; a condition that tells them apart may be missing. Identical values can stand only once. Results filed as inconclusive are left out. Where a call stands in place of a potency, no number is given. A structure can be active in one record and inactive in another. Activity calls are given as the source filed them. Unless noted, calls follow the shape of the dose curve; as a rule, active = well fitted curve in the direction sought with a large enough effect in the repeat runs; inconclusive = weak or mixed curves; inactive = no such curve, though single readings can be large; an effect the other way counts as inactive or inconclusive.
Tests used:
[1] = qHTS assay for small molecules that induce genotoxicity in human embryonic kidney cells expressing luciferase-tagged ATAD5 (AID 651632); also: nearly all actives have a fitted effect of over 15% in size; also: potency is read from the fitted curve at half-maximal effect
In short: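 Genotoxicity read-out via ATAD5-luciferase: HEK293T cells, 16 hr compound incubation at 37C, Amplite detection.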

[2] = qHTS assay for small molecule agonists of the p53 signaling pathway - cell viability (AID 651633; calls by dose curve; also: nearly all actives have a fitted effect of over 30% in size; also: potency is read from the fitted curve at half-maximal effect)
In short: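 p53RE-bla cells, seeded at 4,000 per well and rested 5 h at 37 C/5% CO2, received compounds in DMSO for 16 h at 37 C. CellTiter-Glo was then added, and luminescence was read after 30 min at room temperature to gauge cytotoxicity.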

[3] = qHTS assay for small molecules that induce genotoxicity in human embryonic kidney cells expressing luciferase-tagged ATAD5 - cell viability (AID 651634; calls by dose curve; also: nearly all actives have a fitted effect of over 25% in size; also: potency is read from the fitted curve at half-maximal effect)
In short: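 Live-cell protease activity (CellTiter-Fluor, fluorescence) indicates viability. HEK293T cells with luciferase-tagged ATAD5; 15.5 hr compound treatment at 37C.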

[4] = qHTS assay for small molecule disruptors of the mitochondrial membrane potential - cell viability (AID 720634; calls by dose curve; also: nearly all actives have a fitted effect of over 20% in size; also: potency is read from the fitted curve at half-maximal effect)
In short: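 Human hepatoma HepG2 cells were treated for 1 hr with test chemicals, then given m-MPI dye and CellTiter-Glo. Cell viability reflects luminescence proportional to cellular ATP.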

[5] = qHTS assay for small molecule disruptors of the mitochondrial membrane potential (AID 720635); also: potency is read from the fitted curve at half-maximal effect
In short: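 HepG2 cells (2,000/well) attached overnight at 37C, then took compound for 1 hr at 37C, 5% CO2. Mito-MPS dye was added for 30 min; fluorescence was read at 490/535 nm (monomers) and 540/590 nm (aggregates).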

[6] = qHTS assay to test for compound auto fluorescence at 590 nm (red) in HepG2 cells (AID 720674)
In short: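 Rose Bengal sodium served as the red fluorophore standard. HepG2 monolayers (overnight attachment, MEM with 10% FBS) were exposed to test compounds for 1 hr at 37 C and read at Ex 540/Em 590 nm.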

[7] = qHTS assay to test for compound auto fluorescence at 460 nm (blue) in HEK293 cells (AID 720678)
In short: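 Cells were seeded and left to adhere for 4-5 hr at 37C. Compounds were then pin-transferred. After an overnight incubation at 37C under 5% CO2, intrinsic fluorescence at 405/460 nm was measured and referenced to triamterene.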

[8] = qHTS assay to test for compound auto fluorescence at 590 nm (red) in HEK293 cells (AID 720679)
In short: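 Each well held 2,000 HEK293 cells in medium containing 10% dialyzed FBS. Following 4-5 hr attachment at 37C, 23 nL test compound or DMSO was added; plates sat overnight, and red fluorescence (540/590nm) was recorded.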

[9] = qHTS assay to test for compound auto fluorescence at 535 nm (green) in HEK293 cells (AID 720680)
[10] = qHTS assay to test for compound auto fluorescence at 460 nm (blue) in HEK293 cell free culture (AID 720681)
In short: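 Test compounds were pinned into cell-free culture medium (DMEM with 10% FBS) and fluorescence was read directly at Ex/Em 405/460 nm. Signals were expressed as fluorescence equivalents of triamterene, with DMSO vehicle as control.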

[11] = qHTS assay to test for compound auto fluorescence at 535 nm (green) in HEK293 cell free culture (AID 720682)
In short: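 Each library compound, or DMSO control, is added by pintool to medium alone, comprising DMEM and 10% FBS. Emission at 535 nm following 485 nm excitation is quantified against fluorescein.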

[12] = qHTS assay to test for compound auto fluorescence at 590 nm (red) in HEK293 cell free culture (AID 720683)
In short: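 Tox21 10K library compounds were pinned into cell-free DMEM with 10% FBS and fluorescence was read at excitation 540 nm. Activity is expressed as Rose Bengal sodium equivalency.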

[13] = qHTS assay to test for compound auto fluorescence at 590 nm (red) in HepG2 cell free culture (AID 720684)
In short: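 Measured in medium alone (MEM containing 10% FBS) following pintool addition of compound; emission at 590 nm with 540 nm excitation, referenced to Rose Bengal sodium.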

[14] = qHTS assay to test for compound auto fluorescence at 460 nm (blue) in HepG2 cell free culture (AID 720685)
In short: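 Compound (23 nL) or DMSO pinned into cell-free MEM with 10% FBS; blue fluorescence read at 405/460 nm excitation/emission, expressed as auto-fluorescence equivalency to triamterene.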

[15] = qHTS assay to test for compound auto fluorescence at 535 nm (green) in HepG2 cell free culture (AID 720686)
[16] = qHTS assay to test for compound auto fluorescence at 460 nm (blue) in HepG2 cells (AID 720687)
In short: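 Cells (2,000/well in MEM with 10% FBS) attached overnight at 37 C, then were exposed to compound or DMSO for 1 hr at 37 C, 5% CO2. Fluorescence read at Ex/Em 405/460 nm, expressed as triamterene-equivalent signal.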

[17] = molecular target: Glucocorticoid receptor (Homo sapiens) (UniProt P04150); assay: qHTS assay to identify small molecule antagonists of the glucocorticoid receptor (GR) signaling pathway (AID 720692; active = well fitted inhibition curve with a large enough effect in the signal ratio in the repeat runs, not every such curve was filed as active; the % refers to the signal ratio)
Sequence of Glucocorticoid receptor (Homo sapiens) (P04150 whole entry, looked up): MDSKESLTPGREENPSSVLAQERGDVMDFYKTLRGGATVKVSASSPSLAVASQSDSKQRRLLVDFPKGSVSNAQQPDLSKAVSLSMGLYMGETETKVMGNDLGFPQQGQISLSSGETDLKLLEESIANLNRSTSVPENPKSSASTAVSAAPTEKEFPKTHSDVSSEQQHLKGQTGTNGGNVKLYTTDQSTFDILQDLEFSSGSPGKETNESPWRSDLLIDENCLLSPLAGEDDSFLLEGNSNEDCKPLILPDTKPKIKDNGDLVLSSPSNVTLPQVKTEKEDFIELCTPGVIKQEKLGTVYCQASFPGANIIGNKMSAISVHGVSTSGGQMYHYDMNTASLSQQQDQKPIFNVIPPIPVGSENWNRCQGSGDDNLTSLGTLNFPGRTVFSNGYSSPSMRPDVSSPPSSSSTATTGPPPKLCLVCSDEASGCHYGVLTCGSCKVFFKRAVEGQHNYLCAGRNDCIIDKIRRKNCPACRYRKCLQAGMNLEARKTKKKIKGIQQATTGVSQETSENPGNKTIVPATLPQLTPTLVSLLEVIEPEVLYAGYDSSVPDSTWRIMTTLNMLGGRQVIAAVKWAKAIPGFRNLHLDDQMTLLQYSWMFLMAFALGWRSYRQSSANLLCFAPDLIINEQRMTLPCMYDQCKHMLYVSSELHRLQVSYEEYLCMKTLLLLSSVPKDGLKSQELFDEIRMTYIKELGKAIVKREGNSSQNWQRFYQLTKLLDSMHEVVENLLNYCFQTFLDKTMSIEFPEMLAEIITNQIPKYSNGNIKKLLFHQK
In short: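 Fluorescence from cleaved LiveBLAzer B/G FRET substrate reports GRE-driven beta-lactamase in HeLa cells; compounds are tested against 5 nM dexamethasone (final) over 18 h at 37 C, substrate incubation 2 h at room temperature.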

[18] = qHTS assay to test for compound auto fluorescence at 535 nm (green) in HepG2 cells (AID 720675)
[19] = molecular target: Glucocorticoid receptor (Homo sapiens) (UniProt P04150); assay: qHTS assay to identify small molecule agonists of the glucocorticoid receptor (GR) signaling pathway (AID 720691; active = well fitted activation curve with a large enough effect in the signal ratio in the repeat runs, not every such curve was filed as active; the % refers to the signal ratio)
In short: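 Beta-lactamase reporter activity, read as fluorescence intensity, was measured in GR-bla HeLa cells exposed to compounds for 18 h at 37 C and then loaded with LiveBLAzer B/G FRET substrate for 2 h at room temperature.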

SMILES | Potency [1] | Potency [2] | Potency [3] | Potency [4] | Potency [5] | outcome [6] | Potency [7] | outcome [8] | outcome [9] | Potency [10] | outcome [11] | outcome [12] | outcome [13] | Potency [14] | outcome [15] | Potency [16] | Potency [17] | outcome [18] | outcome [19]
CC(C)COC(=O)c1ccccc1C(=O)OCC(C)C | inactive | inactive | inactive | inactive | 68.6 µM (active) | inactive | inactive | inactive | inactive | inactive | inactive | inactive | inactive | inactive | inactive | inactive | inactive | – | –
CCCCCCCCCc1ccc(O)cc1 | inactive | – | – | 17.4 µM (active) | 6.18 µM (active) | inactive | inactive | inactive | inactive | inactive | inactive | inactive | inactive | inactive | inactive | inactive | – | inactive | –
COP(=S)(OC)SCn1nnc2ccccc2c1=O | inactive | inactive | inactive | – | – | inactive | inactive | inactive | inactive | inactive | inactive | inactive | inactive | inactive | inactive | inactive | – | – | –
Oc1ccc(Cl)cc1Cc1ccccc1 | inactive | 55.1 µM (active) | – | 13.3 µM (active) and 21.7 µM (active) and 15.4 µM (active) | 5.96 µM (active) and 2.43 µM (active) and 1.55 µM (active) | inactive | inactive | inactive | inactive | inactive | inactive | inactive | inactive | inactive | inactive | inactive | – | – | –
N#Cc1nn(-c2c(Cl)cc(C(F)(F)F)cc2Cl)c(N)c1S(=O)C(F)(F)F (stereo not given) | inactive | inactive | inactive | 10.6 µM (active) and 1.54 µM (active) | 5.31 µM (active) and 1.54 µM (active) | inactive | inactive | inactive | inactive | inactive | inactive | inactive | inactive | inactive | inactive | inactive | – | inactive | inactive
N#Cc1cccnc1 | inactive | inactive | inactive | inactive | inactive | inactive | inactive | inactive | inactive | inactive | inactive | inactive | inactive | inactive | inactive | inactive | inactive | inactive | –
CCC[CH2][Sn]([Cl])([Cl])[CH2]CCC | inactive | 2.2 µM (active) and 969 nM (active) | 694 nM (active) and 34.4 nM (active) | – | – | inactive | inactive | inactive | inactive | inactive | inactive | inactive | inactive | inactive | inactive | inactive | – | – | –
CC(C)(c1ccccc1)c1ccc(O)c(C(C)(C)c2ccccc2)c1 | inactive | 13.6 µM (active) and 30.6 µM (active) | 60.6 µM (active) | – | 1.52 µM (active) and 2.43 µM (active) | inactive | inactive | inactive | inactive | inactive | inactive | inactive | inactive | inactive | inactive | inactive | – | inactive | –
CC(C)(c1ccc(OCC2CO2)cc1)c1ccc(OCC2CO2)cc1 (stereo not given) | inactive | 61.9 µM (active) and 61.1 µM (active) | inactive | – | – | inactive | inactive | inactive | inactive | inactive | inactive | inactive | inactive | inactive | inactive | inactive | – | – | inactive
O=S(=O)(O)C(F)(F)C(F)(F)C(F)(F)C(F)(F)C(F)(F)C(F)(F)C(F)(F)C(F)(F)F | inactive | inactive and 48.6 µM (active) | inactive | – | – | inactive | inactive | inactive | inactive | inactive | inactive | inactive | inactive | inactive | inactive | inactive | – | – | –
CCC[CH2][Sn]([Cl])([CH2]CCC)[CH2]CCC | inactive | 687 nM (active) and 1.22 µM (active) | 612 nM (active) and 3.06 µM (active) | 1.73 µM (active) and 4.86 µM (active) | 61.3 nM (active) and 122 nM (active) | inactive | inactive | inactive | inactive | inactive | inactive | inactive | inactive | inactive | inactive | inactive | – | – | –
OCCOCCO | inactive | inactive | inactive | inactive | – | inactive | inactive | inactive | inactive | inactive | inactive | inactive | inactive | inactive | inactive | inactive | – | inactive | –
COc1ccc(O)c(C(C)(C)C)c1 | inactive | inactive | inactive | inactive | 30.7 µM (active) and 24.3 µM (active) | inactive | inactive | inactive | inactive | inactive | inactive | inactive | inactive | inactive | inactive | inactive | – | – | –
Cl | – | – | inactive | – | – | inactive | inactive | inactive | inactive | inactive | inactive | inactive | inactive | inactive | inactive | inactive | – | – | –
O=C1C(Cl)=C(Cl)C(=O)c2ccccc21 | inactive | 6.88 µM (active) and 21.7 µM (active) | inactive | 13.7 µM (active) and 15.4 µM (active) | 3.87 µM (active) and 4.86 µM (active) | inactive | – | inactive | inactive | inactive | inactive | inactive | inactive | inactive | inactive | inactive | – | – | –
O=C(O)CF | inactive | inactive | inactive | inactive | inactive | inactive | inactive | inactive | inactive | inactive | inactive | inactive | inactive | inactive | inactive | inactive | – | – | –
Nc1ccc([N+](=O)[O-])cc1N | inactive | inactive | 54.4 µM (active) | inactive | 30.6 µM (active) | inactive | inactive | inactive | inactive | inactive | inactive | inactive | inactive | inactive | inactive | inactive | – | – | –
CC(C)=CC1C(C(=O)OCc2cccc(Oc3ccccc3)c2)C1(C)C (stereo not given) | inactive | inactive | inactive | inactive | inactive | inactive | inactive | inactive | inactive | inactive | inactive | inactive | inactive | inactive | inactive | inactive | – | inactive | inactive
CCNCC | inactive | inactive | inactive | inactive | inactive | inactive | inactive | inactive | inactive | inactive | inactive | inactive | inactive | inactive | inactive | inactive | inactive | inactive | inactive
CSc1nc(NC(C)C)nc(NC(C)C)n1 | inactive | inactive | inactive | inactive | – | inactive | inactive | inactive | inactive | inactive | inactive | inactive | inactive | inactive | inactive | inactive | – | inactive | –
C[N+](C)(C)CC(=O)[O-] | inactive | inactive | inactive | inactive | inactive | inactive | inactive | inactive | inactive | inactive | inactive | inactive | inactive | inactive | inactive | inactive | – | – | –
C=CC(=O)OCC(CC)(COC(=O)C=C)COC(=O)C=C | 7.04 µM (active) | 35.3 µM (active) | 15.8 µM (active) and 19.3 µM (active) | inactive | 62.8 µM (active) | inactive | inactive | inactive | inactive | inactive | inactive | inactive | inactive | inactive | inactive | inactive | – | inactive | –
Clc1cccc(Cl)c1 | inactive | inactive | inactive | inactive | inactive | inactive | inactive | inactive | inactive | inactive | inactive | inactive | inactive | inactive | inactive | inactive | – | – | –
